An excerpt weighted towards active compounds, which were near 3.6% of everything screened.
LGR2 inh: inhibitors of bursicon-induced Drosophila LGR2 receptor cAMP signaling; inhibition, % at 9.99 µM; AID 720647; actives 0.35% (n = 380,000); HEK293 LGR2, CRE-luciferase, bursicon-stimulated, 4 h;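 active means drop in luminescence signal, shown as inhibition above about 50% in the replicate tests, limit read from the data, passing the limit was not always enough; inconclusive means probably only some replicates passing the limit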;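 further: agonist challenge used bursicon conditioned medium at about half maximal strength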
Mdm2-MdmX inh: human Mdm2/MdmX binding inhibition; O15151+Q00987; SaOS-2 split-luciferase Mdm2/MdmX complementation, luminescence; inhibition, % at 8 µM; actives 3% (n = 330,000);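 active means inhibition of at least 50% at 8 µM in the primary screen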
Peg3 prom inh: Peg3 promoter activity inhibition. HeLa PEG-Prom luciferase reporter, luminescence, overnight. inhibition, % at 20 µM. actives 1.7% (n = 360,000). AID 588405;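 active means inhibition of at least 50% at 20 µM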
HSP90 refold inh: inhibitors of HSP90 luciferase refolding in rabbit reticulocyte lysate. inhibition, % at 5.6 µM. luciferase refolding luminescence, 3 h. actives 0.91% (n = 290,000);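 active means inhibition above the screen-wide mean plus 3 SD, computed separately per campaign, cut at about 16% in these data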;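 further: inhibitors lower the luminescence because luciferase stays unfolded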
CF NFkB block: blocks PAF-induced NF-kB reporter in cystic fibrosis cells | AID 588850 | actives 0.86% (n = 360,000) | KKLEB NF-kB-GFP reporter, GFP fluorescence overnight | inhibition, % at 5 µM;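 active means at least 50% inhibition at 5 µM, scaled per plate between neutral and stimulator controls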;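 further: PAF is a Pseudomonas aeruginosa culture filtrate used as stimulus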
KKLEB cytotox: CF airway cell cytotoxicity counter-screen; activity change (cytotoxicity), % at 5 µM; KKLEB CF airway cells viability, ATPlite luminescence, overnight; active compounds read low; cells stimulated with P. aeruginosa culture filtrate; actives 0.36% (n = 360,000);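 active means corrected activity change at or below -50% at 5 µM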
Mdm2 MdmX conf: confirmation of human Mdm2/MdmX interaction inhibitors | actives 55% (n = 10,000) | inhibition, % at 8 µM | shares compounds with Mdm2-MdmX inh | Mdm2-MdmX binding, luminescent assay | AID 489028; in the data active means inhibition above about 40%
FLuc counter: counter-screen for Mdm2/MdmX inhibitors: full-length luciferase; AID 504607; shares compounds with Mdm2-MdmX inh; inhibition, % at 8 µM; SaOS-2 full-length luciferase counterscreen, luminescence; actives 77% (n = 6,200);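 active means mean inhibition at 8 µM reaching about 37%, which flags the compound as non-specific, limit read from the data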;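 further: p53-null SaOS-2 cells with luciferase driven by a doxycycline-inducible promoter; compound on cells about two nights before reading with doxycycline added after day one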
A number is an active result; n = inactive; u = inconclusive; x = no result given.

SMILES | LGR2 inh | Mdm2-MdmX inh | Peg3 prom inh | HSP90 refold inh | CF NFkB block | KKLEB cytotox | Mdm2 MdmX conf | FLuc counter
C[C@H]1CN([C@@H](C)CO)C(=O)c2ccccc2-c2ccccc2CO[C@H]1CN(C)Cc1cccc(O)c1 | n | x | x | x | x | x | x | x
CCN(CC)c1ccc(N2C(=O)CSC2=S)cc1 | n | n | n | n | n | n | x | x
C(=N\Nc1ncnc2sc3c(c12)CCC3)/c1cccs1 | x | 58.1 | n | n | n | n | 50.0 | n
N/C(=N\OC(=O)c1cccs1)c1ccc(Cl)cc1 | n | n | n | n | n | n | x | x
COC(=O)Nc1ccc(S(=O)(=O)N2CCCCC2)cc1 | x | n | n | n | n | n | x | x
CCCN1[C@H](C(=O)N(C)C)[C@@H](CO)[C@@H]2Cn3c(ccc(-c4cccc(F)c4)c3=O)[C@@H]21 | n | x | x | x | x | x | x | x
C[C@@H]1CN([C@H](C)CO)C(=O)c2cccc(NC(=O)Nc3ccc(F)cc3)c2O[C@H]1CN(C)Cc1ccc2c(c1)OCO2 | n | x | x | x | x | x | x | x
COc1ccc(-c2nnc(Nc3nc4c(OC)cccc4s3)o2)c(OC)c1 | x | 68 | n | n | n | n | 58 | 48
COC1=C(N)C(=O)c2nc(-c3nc(C(=O)O)c(C)c(-c4ccc(OC)c(OC)c4O)c3N)ccc2C1=O | x | 100.3 | x | n | x | x | 100.0 | n
CCOC(=O)Nc1ccc2c(c1)N(C(=O)N1CCN(C)CC1)c1ccccc1S2 | x | n | n | n | n | n | x | x
COC(=O)c1c(NC(=O)COC(=O)c2ccccc2O)sc2c1CCCCC2 | n | n | n | n | n | n | x | x
CC[C@@H]1CC=C[C@H]2[C@H]1C(=O)N(Cc1ccccc1)[C@H]2c1cc(C)ccc1F | x | 54.2 | x | x | x | x | 42.0 | 48.9
COc1cc2c(cc1OC)C(c1ccccc1)N(C(=O)CCl)CC2 (stereo not drawn) | x | 100.4 | 102.0 | n | n | n | n | x
Oc1c(C(Nc2ccccn2)c2ccccn2)ccc2cccnc12 (stereo not drawn) | n | 53 | 54 | n | n | n | 71 | 45
C/C=C/c1ccc([C@@H]2[C@@H](CO)N(C(=O)C3CC3)[C@H]2CN(C)C(=O)CC2CC2)cc1 | n | x | x | x | x | x | x | x
O=C(CN1C(=O)/C(=C/c2cccc(Cl)c2)SC1=S)NC1C=CS(=O)(=O)C1 (stereo not drawn) | n | n | n | n | n | n | x | x
CCCn1c2ccccc2c2cnn(CC(=O)NC3CCCC(C)C3C)c(=O)c21 (stereo not drawn) | n | 88.9 | n | n | n | n | n | x
COc1cc(-c2noc(C)c2C#CC2(O)CCCCC2)cc(OC)c1OC | n | 61.3 | n | n | n | n | 43.4 | 83.8
CC(C)C#Cc1ccc([C@H]2[C@H](CO)N3C(=O)CN(C(=O)Cc4ccccc4)C[C@@H]23)cc1 | n | x | x | x | x | x | x | x
C[C@H](CO)N1C[C@H](C)[C@@H](CN(C)C(=O)Nc2ccc3c(c2)OCO3)Oc2ccc(NC(=O)CCCN(C)C)cc2C1=O | n | x | x | x | x | x | x | x
Cc1ccc(Cc2cnc(NC(=O)/C(C#N)=C/c3ccc(-c4ccc([N+](=O)[O-])cc4)o3)s2)cc1 | n | 57.7 | n | n | n | n | n | x
COc1cccc2sc(N(CCN(C)C)C(=O)c3ccc4c(c3)CCCC4)nc12 | n | n | n | n | n | n | x | x
NC(=O)c1sc2nc3c(c(-c4cccnc4)c2c1N)CCC3 | x | n | n | n | n | n | x | x
O=C(C[C@@H]1CC[C@H](NC(=O)c2ccccn2)[C@H](CO)O1)NCc1cccc(F)c1 | n | x | x | x | x | x | x | x
O=C(C[C@H]1C=C[C@@H](NC(=O)C2CCC2)[C@H](CO)O1)NCc1ccccc1Cl | n | x | x | x | x | x | x | x
SMILES | LGR2 inh | Mdm2-MdmX inh | Peg3 prom inh | HSP90 refold inh | CF NFkB block | KKLEB cytotox | Mdm2 MdmX conf | FLuc counter
CCCCCCc1cc2cc(/C(N)=N/NC(=O)c3ccncc3)c(=O)oc2cc1O | n | 65.3 | n | x | n | n | n | x
O=C(CC12CC3CC(CC(C3)C1)C2)NC(=S)NCc1ccco1 | n | 63.5 | n | n | n | n | n | x
Cn1c(CC(=O)Nc2ccc(F)cc2)c(Sc2ccccc2)c2ccccc21 | n | n | n | n | n | n | x | x
O=C([C@H]1[C@H](CO)[C@H]2Cn3c(ccc(-c4ccccc4F)c3=O)[C@@H]1N2C(=O)C1CCC1)N1CCOCC1 | n | x | x | x | x | x | x | x
O=C(Nc1ccc([N+](=O)[O-])cc1)Nc1ccon1 | n | 66.2 | n | n | n | n | 66.7 | 73.1
CC(C)NC(=O)N(C)C[C@H]1Oc2ccc(NS(C)(=O)=O)cc2CC(=O)N([C@H](C)CO)C[C@@H]1C | n | x | x | x | x | x | x | x
O=[N+]([O-])c1ccc(-n2cccc2/C=N/Nc2nc(N3CCCCC3)nc(N3CCCCC3)n2)cc1 | x | n | x | n | x | x | x | x
COC(=O)c1ccc(C(=O)N(Cc2ccccc2)c2ccccc2)cc1 | n | n | n | n | n | n | x | x
N#C/C(=C(/O)COC(=O)CSc1ccc2ccccc2c1)c1nc2ccccc2[nH]1 | n | 51.3 | n | n | n | n | n | x
CC1(C)Cc2c(c(-c3ccco3)nc3sc4c(NCCN5CCOCC5)ncnc4c23)CO1 | n | 50.9 | n | n | n | n | n | x
COc1ncc(-c2ccc3c(c2)S(=O)(=O)c2cccc(C(=O)NCc4ccco4)c2C3=O)cn1 | n | 53 | n | x | n | n | n | x
COCCNC(=O)[C@@H]1[C@@H](CO)[C@@H]2Cn3c(ccc(-c4ccccc4F)c3=O)[C@H]1N2S(C)(=O)=O | n | x | x | x | x | x | x | x
Cc1cc(NC(=O)CSc2nnc3c(C)cc4c(C)ccc(C)c4n23)no1 | x | 66.1 | n | n | n | n | 63.2 | 58.4
COc1ccc(-c2ccc3c(c2)S(=O)(=O)c2cccc(C(=O)NCc4cccc(OC(F)(F)F)c4)c2C3=O)cc1OC | x | 73 | n | x | n | n | n | x
O=C(CSCC(=O)Nc1ccccc1)N/N=C/c1c(O)ccc2ccccc12 | n | 79 | 52 | n | n | n | 72 | n
O=C(C[C@H]1CC[C@H]2[C@@H](COC[C@@H](O)CN2C(=O)Nc2ccc(Cl)cc2)O1)NC1Cc2ccccc2C1 | n | x | x | x | x | x | x | x
CN1CCN(CCCNC(=O)c2ccc3c(Cl)c4c(nc3c2)CCCC4)CC1 | n | 76 | 87 | n | n | n | 42 | 58
O=[N+]([O-])c1ccc(O)c(Nc2ncnc3ccccc23)c1 | n | 60.2 | n | n | n | n | n | x
COc1ccc(-c2coc3cc4oc(=O)c5ccccc5c4cc23)cc1F | n | 75.0 | n | n | n | n | 55.2 | 57.9

Screens: PubChem, several laboratories
